The text below walks through data of PubChem BioAssay AID652154 (Broad Institute, 2013).

Screen size: about 360,000 compounds; about 4,200 (1.2%) were called active. For the sample, actives were picked, then their nearest neighbours and some compounds at random. Values without a mark were called inactive.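 The calls were made as follows: active = mean replicate inhibition at least 60% with every replicate also reaching 60%; inconclusive = only one of the two criteria is met; inactive = mean below 60% and not all replicates reaching 60%.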

This test in a line: inhibitors of PAX8-driven TPO luciferase reporter, primary screen, RMG-I cells, single concentration (AID 652154).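 Also: luciferase light reporting Pax8 driven TPO promoter activity; plate controls were median of neutral control wells for no effect and mitoxantrone controls for full effect.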 Conditions: SteadyGlo, 24 h, at 12.6 µM, stronger effect = higher value.
As to `COc1ccc(C(=O)NNC(=O)c2cc(C)[nH]n2)cc1`, the inhibition is -12.8%.
The same measure for `COc1ccc(-c2csc3ncnc(N4CCN(S(=O)(=O)c5ccccc5C#N)CC4)c23)cc1`: 9.25%; for `COC(=O)[C@@]1(Cc2ccc(F)cc2)[C@H]2c3cc(C(=O)N(C)C)n(CCc4c[nH]c5ccc(OC)cc45)c3C[C@H]2CN1C(=O)c1ccccc1`: -3.55%.
On to `O=C(C1CCOCC1)N1CC(=O)N2[C@H](CO)[C@H](c3ccc(C#Cc4cccc(F)c4)cc3)[C@H]2C1`, for which the inhibition was -14.5%.
Consider `O=C(C[C@H]1CC[C@@H]2[C@H](COC[C@@H](O)CN2Cc2cc(F)cc(F)c2)O1)NC1CCC1`, for which the inhibition is 4.75%.
The same measure for `C[C@@H]1CN([C@@H](C)CO)C(=O)c2cccc(NS(=O)(=O)c3cn(C)cn3)c2O[C@@H]1CN(C)Cc1ccc(Cl)c(Cl)c1`: -5.72%; for `CCOC(=O)Nc1ccc2c(c1)N(C(=O)CCCl)c1ccccc1[S@]2=O`: 120% (active); for `COc1cc(OC)cc(C(=O)N[C@H](C(=O)NNC(=O)c2ccc(Br)cc2)C(C)C)c1`: 18.6%.
As to `C=CC[C@H](CC(=O)NCCO)C(=O)N[C@@H](COC(=O)[C@@H](CC=C)Cc1ccc(F)cc1)Cc1c[nH]c2ccccc12`, the inhibition is 8.97%.
The same measure for `C[C@H]1CN([C@@H](C)CO)S(=O)(=O)c2ccc(C3=CCCC3)cc2O[C@H]1CN(C)C(=O)Cc1ccncc1`: 1.78%; for `CCCNC(=O)N1C[C@H]2[C@@H](c3ccccc31)[C@@H](CO)N2C(=O)NCCC`: -23.2%.
The same measure for `O=C(CN1CCOCC1)NCC[C@@H]1CC[C@@H](NC(=O)Nc2ccccc2)[C@H](CO)O1`: -2.03%.
The same measure for `COc1ccccc1C#Cc1ccc2c(c1)O[C@H](CN(C)Cc1cccnc1)[C@@H](C)CN([C@H](C)CO)S2(=O)=O`: 70% (active); for `N/C(=N\OS(=O)(=O)c1cccc([N+](=O)[O-])c1)c1ccncc1`: 134% (active).
For `Cc1ccc(NC(=O)O/N=C/c2cccc([N+](=O)[O-])c2)cc1`, the inhibition is -64.7%.
For `COCC(=O)N(C[C@H]1N[C@H](CO)[C@H]1c1ccc(C2=CCCCC2)cc1)C(C)C`, the inhibition was 2.09%.
As to `Cc1ccc(S(=O)(=O)N(C)C[C@H]2OCCCC[C@@H](C)Oc3ccc(NS(C)(=O)=O)cc3C(=O)N([C@H](C)CO)C[C@@H]2C)cc1`, the inhibition is -9.1%.
Next, `COc1ccc(-c2cc(C(=O)NCCCN3CCCC3=O)c3ccccc3n2)cc1OC`: 2.26%.
For `COc1cccc(C#Cc2ccc([C@H]3[C@@H](CO)N(C(=O)c4ccccn4)[C@H]3C#N)cc2)c1`, the inhibition is 92.4% (active).
The same measure for `COc1cc(C2C(C(=O)Nc3ccccc3OC)=C(C)Nc3ncnn32)ccc1O` (stereo not given): 24.6%.
Turning to `COc1cccc2c1C(=O)c1c(O)c3c(c(O)c1C2=O)CC(O)(C(C)=NNC(=O)c1ccc(Cl)c(Cl)c1)CC3OC1CC(N)C(O)C(C)O1` (stereo not given), the inhibition was 107% (active).
As for `C[C@@H]1CCCCO[C@H](CN(C)C(=O)Nc2ccc(C(F)(F)F)cc2)[C@@H](C)CN([C@@H](C)CO)C(=O)c2cc(NS(=O)(=O)c3cccs3)ccc2O1`, the inhibition was 80.1% (active).
The same measure for `COc1ccc(N2CCN(C3CCCCC3NS(=O)(=O)c3ccccc3)CC2)cc1` (stereo not given): 19.3%.
Turning to `C[C@H]1CN([C@@H](C)CO)C(=O)Cc2cc(NC(=O)Nc3ccc4c(c3)OCO4)ccc2O[C@H]1CN(C)Cc1ccc(C(=O)Nc2ccccc2N)cc1`, the inhibition is 37.5%.
The same measure for `COc1cc(/C=N/Nc2ccc(C)cc2)cc(Br)c1O`: -15%; for `Cc1cc(C(=O)Nc2cccc3c2O[C@@H](CN(C)C(=O)Nc2ccc(F)cc2)[C@H](C)CN([C@@H](C)CO)C3=O)n(C)n1`: 7.05%.
The same measure for `Cc1ccc(C)c(S(=O)(=O)N2CCN(CC(=O)Nc3ccc([N+](=O)[O-])cc3)CC2)c1`: 6.46%; for `C/C=C/c1ccc(C2[C@H]3CNC[C@@H]2N3C(=O)Nc2cc(F)ccc2F)cc1` (stereo not given in full): -0.3%.
The same measure for `CCC(=O)Nc1ccc2c(c1)C(=O)N(C)C[C@H](OC)[C@H](C)CN(CCC(F)(F)F)[C@H](C)CO2`: -9.12%.
Take `C[C@@H]1CN([C@@H](C)CO)C(=O)c2cc(NC(=O)CCCN(C)C)ccc2O[C@H]1CN(C)Cc1ccccc1`: the inhibition was -7.53%.
As for `CCCCCCCCC(=O)NCCOc1ccccc1`, the inhibition is 111% (active).
The same measure for `CO[C@H]1CN(C)C(=O)c2ccc(NC(=O)C3CC3)cc2OC[C@@H](C)N(C(=O)CN2CCOCC2)C[C@H]1C`: 8.74%; for `COC(=O)C(CC#Cc1ccc2c(c1)[C@]1(C(=O)N2)[C@H](c2ccccc2OCCO)N2[C@H](c3ccccc3)[C@H](c3ccccc3)OC(=O)[C@H]2[C@@H]1C(N)=O)C(=O)OC`: 92.9% (active).
Consider `C/C=C/c1ccccc1[C@@H]1[C@@H](CO)N(S(=O)(=O)c2cccc(F)c2)[C@H]1C#N`, for which the inhibition was -12.9%.
In the case of `COc1ccc(C#Cc2ccc3c(c2)[C@]2(C(=O)N3)[C@H](c3ccccc3OCCO)N3[C@H](c4ccccc4)[C@H](c4ccccc4)OC(=O)[C@H]3[C@@H]2C(=O)N2CCCCCCC2)cc1`, the inhibition is 0.581%.
Next, `O=C(C1CCOCC1)N1C[C@H]2[C@@H](c3ccccc31)[C@@H](CO)N2Cc1ccccc1F`: -11.6%; `COc1ccc(NC(=O)N(C)C[C@H]2OCCCC[C@H](C)Oc3ccc(NS(=O)(=O)c4ccc(Cl)cc4)cc3C(=O)N([C@@H](C)CO)C[C@H]2C)cc1`: -13.3%.
Next, `COc1ccc(S(=O)(=O)N2CCCCN3[C@H](CO)[C@H](c4ccc(C5=CCCCC5)cc4)[C@@H]3C2)cc1`: 69.6% (active); `CCCNC(=O)N1CC2(C1)[C@@H](c1ccccc1)[C@@H](CO)N2C(=O)CC1CC1`: -12.2%; `C[C@H]1CN([C@@H](C)CO)C(=O)c2cccc(NS(=O)(=O)c3cn(C)cn3)c2O[C@@H]1CN(C)C(=O)Nc1ccc(F)cc1`: -9.83%.
Next, `O=C(NCCN1CCOCC1)c1ccc2c(c1)N(Cc1cccc(Cl)c1)C(=O)c1ccccc1S2(=O)=O`: -1.71%; `O=C(CN1CCOCC1)N1CCCCN2[C@H](C1)[C@H](c1ccc(-c3ccccc3F)cc1)[C@@H]2CO`: 0.84%.
With `CC(C)=CCc1ccc(O)c(=O)cc1C(C)C`, the inhibition was 79.1% (active).
Next, `COc1ccc2[nH]c(C(=O)Nc3ccccc3Cl)cc2c1`: -22.1%.
Next, `COc1cccc(S(=O)(=O)N[C@H]2CC[C@H](CC(=O)NC3CCC3)O[C@H]2CO)c1`: -7.93%; `Cc1cccc(-c2nc3ccc(C(=O)NCCN4CCN(C)CC4)cc3nc2-c2cccc(C)c2)c1`: 50.9%.
In the case of `C=C1C(=O)[C@]23C[C@H]1CCC2[C@@]1(C)C(C[C@@H]3O)[C@](C)(C(=O)O)CC[C@@H]1O` (stereo not given in full), the inhibition was 71.9% (active).
With `CN(C(=O)CSc1nnc(C2CC2)n1C)C1CCCc2ccccc21` (stereo not given), the inhibition was 8.2%.
Take `COc1cccc(S(=O)(=O)N2CCCCN3[C@H](C2)[C@H](c2ccc(C#CC(C)C)cc2)[C@@H]3CO)c1`: the inhibition is 69.8% (active).
`C[C@@H]1CCCCO[C@@H](CN(C)Cc2ccc3c(c2)OCO3)[C@@H](C)CN([C@@H](C)CO)C(=O)c2cc(NC(=O)Nc3ccccc3)ccc2O1`: the inhibition was -0.474%.
Regarding `CC(=O)Nc1ccc2c(c1)C(=O)N(C)[C@@H]1CC[C@@H](CC(=O)NCC3CCCCC3)O[C@@H]1CO2`, the inhibition is -4.32%.
Next, `C/C=C/c1ccc2c(c1)O[C@@H](CN(C)CC1CCOCC1)[C@@H](C)CN([C@H](C)CO)S2(=O)=O`: -8.71%.
The same measure for `Cc1ccccc1S(=O)(=O)N1CC[C@H]2[C@H](CO)Nc3ccc(-c4cccc(F)c4)cc3[C@H]21`: -9.62%.
As for `Cc1ccc(C(=O)OC(C)CN2CCOCC2)cc1` (stereo not given), the inhibition was -27.6%.
Next, `Cc1noc(C)c1S(=O)(=O)N(C)C[C@@H]1OCCCC[C@@H](C)Oc2ccc(NC(=O)Nc3ccccc3)cc2C(=O)N([C@H](C)CO)C[C@@H]1C`: 4.8%; `C=CC[C@@H](CC(=O)N[C@H](CO)Cc1ccccc1)C(=O)N[C@@H](COC(=O)[C@@H](CC=C)Cc1ccc(F)cc1)Cc1c[nH]c2ccccc12`: 25.6%; `COCCNC(=O)C[C@H]1CC[C@H](NS(=O)(=O)c2ccc(C)cc2)[C@@H](CO)O1`: -3.36%.
Next, `C[C@H]1CCCCO[C@H](CN(C)C)[C@@H](C)CN([C@@H](C)CO)C(=O)c2cc(NC(=O)CCCN(C)C)ccc2O1`: -13.7%; `O=C1OCC2=C1C(c1ccc(Cl)cc1)c1cc3c(cc1O2)OCO3` (stereo not given): 11%; `COc1ccc(S(=O)(=O)N2CCCCN3[C@H](C2)[C@H](c2ccc(C4=CCCC4)cc2)[C@@H]3CO)cc1`: 9.85%.
The same measure for `COc1ccccc1C1C2=C(COC2=O)Nc2cc3c(cc21)OCO3` (stereo not given): 85.6% (active); for `O=C(C1CCCC1)N1CC(=O)N2[C@H](CO)[C@H](c3ccc(Br)cc3)[C@H]2C1`: -9.22%; for `C[C@H](CO)N1C[C@H](C)[C@H](CN(C)CC2CCCCC2)OCCCC[C@H](C)Oc2ccc(NS(=O)(=O)c3ccc(F)cc3)cc2C1=O`: 52.9%.
Take `CCC(=O)Nc1ccc(Nc2nc(Cl)nc(Nc3ccc(NC(=O)CC)cc3)n2)cc1`: the inhibition is 1.45%.
Next, `CCOc1ccc(/C=C/C(=O)N(CC)CC(=O)NCc2cccs2)cc1OC`: 10.8%.
Consider `Cc1ccc(/C=N/NC(=O)CSc2nc3ccccc3o2)cc1`, for which the inhibition is -83%.
Next, `COc1ccc(NC(=O)Nc2ccc3c(c2)C(=O)N([C@@H](C)CO)C[C@H](C)[C@H](CN(C)CC2CCCCC2)O3)cc1`: -0.963%; `CC(=O)N1CCOc2ccc(S(=O)(=O)N3CCN(c4cccc(C(F)(F)F)c4)CC3)cc21`: 92.2% (active); `C[C@H](CO)N1C[C@H](C)[C@H](CN(C)C(=O)CCN(C)C)OCc2ccccc2-c2c(n(C)c3ccccc23)C1=O`: -16%.
The same measure for `COc1ccc(CN2C(=O)C(CC(=O)NCc3cccc4ccccc34)CC(C(=O)N3CCOCC3)=C2C)cc1` (stereo not given): -99.8%.
